Source: ChEMBL document CHEMBL1157539, “Thousands of chemical starting points for antimalarial lead identification” (Nature, 2010)

Key:
Assay type in all cases: functional
[1] = system: Plasmodium falciparum; test: GSK_TCMDC: Inhibition of Plasmodium falciparum 3D7 in whole red blood cells, using parasite LDH activity as an index of growth. Test compounds present at 2uM
[2] = system: Plasmodium falciparum; test: GSK_TCMDC: Inhibition of Plasmodium falciparum Dd2 in whole red blood cells, using parasite LDH activity as an index of growth. Test compounds present at 2uM
[3] = system: HepG2; test: GSK_TCMDC: Percent inhibition of human HepG2 cell line. Test compounds present at 10uM.

Row | SMILES | Inhibition [1] [%] | Inhibition [2] [%] | Inhibition [3] [%]
1 | CCN(CCCN1CCCCC1)c1cc(C)nc(Nc2ccc3c(c2)CCC3)n1.O=C(O)C(F)(F)F | 100 | 93 | 32
2 | CN1CCCc2ccc(NC(=O)c3cnc(-c4ccccc4)cn3)cc21 | 87 | 82 | 24
3 | O=[N+]([O-])c1ccc(C(O)P(=O)(c2ccccc2)c2ccccc2)cc1 (stereo unspecified) | 98 | 1 | 1
4 | Cc1sc2ncnc(Sc3nc4ccccc4[nH]3)c2c1C | 99 | 100 | 14
5 | C=CCn1c(SCC(=O)Nc2cc(C)ccc2OC)nc2sc(C)cc2c1=O | 100 | 86 | 6
6 | O=C1COc2ccccc2N1C/C=C(\CN1CCC(c2ccccc2)CC1)c1cc(Cl)cc(Cl)c1 | 91 | 72 | 14
7 | CCOC(=O)c1ccc(N2CCN(CCCNC(=O)/C(=C/C=C/c3cc4cc(Cl)c(Cl)cc4[nH]3)OC)CC2)cc1 | 93 | 72 | 39
8 | CN1CCN(c2cccc(-c3nnc(-c4ccc(OCC(=O)NCc5ccc(C(F)(F)F)cc5)c([N+](=O)[O-])c4)o3)c2)CC1 | 90 | 44 | 35
9 | COc1ccccc1CN1CCC(CNC(=O)c2cc(-c3ccc(N(C)C)cc3)cs2)C1.O=C(O)C(F)(F)F (stereo unspecified) | 82 | 16 | 17
10 | Cc1nc2nc(N)nc(N)c2c(C)c1Cc1ccc(C(F)(F)F)cc1.Cl | 96 | 22 | 57
11 | COc1ccc(CCN(Cc2cccs2)C(=O)c2cc3sccc3n2C)cc1OC | 94 | 97 | 0
12 | C(=Cc1ccccc1)C=NN=c1cc[nH]c2ccccc12 | 100 | 100 | 24
13 | CN(Cc1ccccc1)C1CCCN(c2cc(NC(=O)c3ccc(F)cc3)ccn2)C1.O=C(O)C(F)(F)F (stereo unspecified) | 93 | 95 | 7
14 | CC(Cc1ccc(CN2CCN(Cc3ccccc3)CC2)cc1)NCC(O)c1cccc(C(F)(F)F)c1.Cl (stereo unspecified) | 97 | 98 | 51
15 | Cl.O=C(Nc1ccc(C(=O)Nc2cccc(C3=NCCN3)c2)cc1)Nc1ccc(C2=NCCN2)cc1 | 96 | 98 | 0
16 | O=C(/C=C/c1ccc(Cl)c(Cl)c1)NC1CCC(CN2CCC(Cc3c[nH]c4ccccc34)CC2)CC1 (stereo unspecified) | 100 | 9 | 25
17 | N#Cc1cncc(-c2nc3c(N4CCN(c5cnccn5)CC4)cccc3n2CCNCc2ccccc2)c1.O=C(O)C(F)(F)F | 99 | 31 | 0
18 | COc1cc2c(cc1C(F)(F)F)N(C(=O)Nc1cc(F)c(F)c(-c3cccnc3)c1)CC2 | 90 | 15 | 20
19 | COc1ccc(CC2(c3ccc(F)cc3)N=C(N)N(CCCc3ccc(F)c(F)c3)C2=O)cc1.O=C(O)C(F)(F)F (stereo unspecified) | 98 | 98 | 42
20 | Cc1cnc(-c2ccc(NC(=O)N3CCc4cc5nccc(N6CCN7CCC[C@H]7C6)c5cc43)c3ccccc23)o1.Cl | 100 | 45 | 12
21 | O=C(O)C(F)(F)F.c1ccc(CNCc2cccc(-c3ccc(-c4nc5ccccc5[nH]4)s3)c2)cc1 | 95 | 63 | 8
22 | O=C(Cn1c(CCc2cccc(F)c2F)nc(=O)c2ccccc21)N(Cc1ccc(-c2ccc(C(F)(F)F)cc2)cc1)C1CCN(C2=NCCS2)CC1.O=C(O)C(O)C(O)C(=O)O | 81 | 85 | 62
23 | C=C[C@H]1CN2CC[C@H]1C[C@@H]2[C@@H](O)c1ccnc2ccc(OC)cc12 [QUINIDINE] | 98 | 95 | 0
24 | N=C(N)NCCN(Cc1ccccc1)c1ccc(Cl)cc1 | 100 | 99 | 0
25 | Cc1ccc(Nc2nc3cc(Nc4ccnc(Nc5cccc(CS(C)(=O)=O)c5)n4)ccc3o2)cc1.O=C(O)C(F)(F)F | 100 | 81 | 55
26 | O=C(Nc1ccc(OC2CCN(Cc3ccsc3)C2)c(Cl)c1)c1ccc(F)cc1.O=C(O)C(F)(F)F (stereo unspecified) | 89 | 73 | 0
27 | Cc1c(F)cc(C(=O)NC2CC2)cc1-c1ccc2c(cnn2S(=O)(=O)c2ccc(F)c(F)c2)c1 | 91 | 76 | 49
